In PubChem BioAssay one finds fold change permeability data, which are given here for 36 molecules.

SMILES strings stand for the structures. Values joined by “and” are separate entries in the source; they are usually repeats but may differ in a detail not shown here. Equal values may be shown once. The source holds several records for some structures; these can differ, active in one and inactive in another. Active and inactive are the calls of the source. Rule as the data show it: active = fold change permeability below about 0.7 or above about 1.3; inactive = in between.

The experiment in a line: compounds altering in vitro BBB leakiness – cell-based, FITC-avidin fluorescence, HTS, primary screen (AID 1963498). Also: test concentration not given here. The following applies: brain endothelial barrier, actives lie on both sides.
Regarding `COC[C@H]1OC(=O)c2coc3c2[C@@]1(C)C1=C(C3=O)C2CCC(=O)[C@@]2(C)C[C@H]1OC(C)=O` (stereo partly specified), the fold change permeability was 1.7 (active).

Take `NC(=O)CN1CCCC1=O`: the fold change permeability is 1.2 (inactive).

On to `CS(=N)(=O)CC[C@H](N)C(=O)O` (stereo partly specified), for which the fold change permeability is 0.8 (inactive).

As to `CCCN(CCC)CCc1ccc(O)c(O)c1`, the fold change permeability was 0.8 (inactive).

As for `NCCCP(=O)(O)O`, the fold change permeability was 1.3 (active).

For the molecule `COC(=O)[C@@H](N)CCCN=C(N)N[N+](=O)[O-]`, the fold change permeability was 0.9 (inactive).

As to `CP(=O)(O)C1=CCNCC1`, the fold change permeability is 1.4 (active).

Consider `CC[C@@H](C(N)=O)N1CCCC1=O`, for which the fold change permeability is 0.9 (inactive).

On to `COc1ccc2[nH]cc(CCN)c2c1`, for which the fold change permeability was 0.8 (inactive).

`NC(CCP(=O)(O)O)C(=O)O` (stereo unspecified): the fold change permeability is 1 (inactive).

As to `O=C(O)CC[N+](=O)[O-]`, the fold change permeability was 0.9 (inactive).

As to `O=C(O)Cc1cnc[nH]1`, the fold change permeability was 1 (inactive).

`O=C(CCCN1CCC2(CC1)C(=O)NCN2c1ccccc1)c1ccc(F)cc1`: the fold change permeability is 1 (inactive).

As for `COc1ccc2[nH]c3c(c2c1)CCNC3`, the fold change permeability was 1 (inactive).

For `CCC1(c2ccc(N)cc2)CCC(=O)NC1=O` (stereo unspecified), the fold change permeability was 1 (inactive).

As for `O=C(N[C@H]1CN2CCC1CC2)c1c[nH]c2ccsc2c1=O`, the fold change permeability was 0.9 (inactive).

Turning to `CC(C(O)c1ccc(O)cc1)N1CCC(Cc2ccccc2)CC1` (stereo unspecified), the fold change permeability was 1.3 (active).

As to `NC(CP(=O)(O)O)C(=O)O` (stereo unspecified), the fold change permeability was 1 (inactive).

Turning to `NC(=O)CI`, the fold change permeability is 1.2 (inactive).

Take `COC(=O)N1CCN(C(=O)Cc2ccc(Cl)c(Cl)c2)C(CN2CCCC2)C1` (stereo unspecified): the fold change permeability was 1.3 (active).

As to `C#C[C@]1(O)CC[C@H]2[C@@H]3CCC4=Cc5nc6nc7ccccc7n6cc5C[C@]4(C)[C@H]3CC[C@@]21C`, the fold change permeability is 1.8 (active).

Regarding `Cc1ccc2c(c1)C1(CCN(CCc3nc(-c4ccccc4)oc3C)CC1)OC(=O)N2`, the fold change permeability is 1 (inactive).

As to `C[N+]1(C)[C@@H]2CC[C@H]1CC(OC(=O)C(CO)c1ccccc1)C2` (stereo partly specified), the fold change permeability was 1 (inactive).

In the case of `CN1CC[C@@]2(C)c3cc(OC(=O)Nc4ccccc4)ccc3N(C)[C@@H]12`, the fold change permeability is 1.4 (active).

In the case of `Nc1ccncc1`, the fold change permeability is 0.9 (inactive).

On to `O=C(O)[C@@H]1CCN1`, for which the fold change permeability was 1 (inactive).

`CCCN1CCC[C@H](c2cccc(O)c2)C1`: the fold change permeability was 1 (inactive).

As for `NCC1(CC(=O)O)CCCCC1`, the fold change permeability is 0.9 (inactive).

For `CCCCc1ccc(C(=O)O)nc1`, the fold change permeability is 0.8 (inactive).

Turning to `CN[C@@H]1Cc2cccc3[nH]c(=O)n(c23)C1`, the fold change permeability was 0.8 (inactive).

For the molecule `COc1ccc(C(CN(C)C)C2(O)CCCCC2)cc1` (stereo unspecified), the fold change permeability was 1 (inactive).

On to `CN1C[C@H](CNC(=O)OCc2ccccc2)C[C@@H]2c3cccc4c3c(cn4C)C[C@H]21`, for which the fold change permeability was 1.4 (active).

Regarding `COc1ccc(C(=O)N2CCCC2=O)cc1`, the fold change permeability was 1 (inactive).

As for `CC[C@@H]1C(=O)OC[C@@H]1Cc1cncn1C`, the fold change permeability is 1.3 (active) and 1.2 (inactive).

On to `N#CC(C#N)=Cc1ccc(O)c(O)c1`, for which the fold change permeability was 1.2 (inactive).

With `C[C@@H](N)Cc1cnc[nH]1`, the fold change permeability was 0.9 (inactive).
